PubChem BioAssay (NCATS)
Where “and” joins values, the source holds several entries; their conditions need not be identical. Equal values may be shown once. Inconclusive results are not listed. Some compounds were tested as several samples or in several runs, with calls that do not always agree. Calls of active or inactive are those of the source. Unless noted, calls come from the whole dose curve; as a rule, active = well fitted curve in either direction with a large enough effect (not every such curve was filed as active); inconclusive = small, poorly fitted or top-dose-only effect, or another doubt; inactive = flat fitted curve, though single readings scatter.

How the values were obtained:
[1] = AP1 Signaling Pathway (AID 357); details: ME-180 (cervical carcinoma) AP-1-bla reporter, EGF-induced, beta-lactamase ratio, 5 h;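 note: ME-180 reporter cells stimulated with EGF at its EC50 level; % is set by controls: 0 for no effect and ±100 for the full control effect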
Method in brief: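 AP-1-bla ME-180 cells, Opti-MEM + 0.5% dialyzed FBS, plated overnight 37 °C. Cpd titration + EC50 EGF, 5 h 37 °C. CCF4 2.5 h RT; ex 405, em 460/530 ratio → %activity, AC50.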

[2] = molecular target: Cytochrome P450 1A2 (Homo sapiens) (UniProt P05177); assay: p450-cyp1a2 (AID 410; calls by dose curve; note: potency is the fitted concentration of half-maximal effect;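 for activity change, negative = inhibition: -100% = full effect of reference inhibitor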)
Method in brief: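 20nM CYP1A2, 100uM Luciferin-ME (=Km), 100mM KPO4; cpd 10 min RT; +NADPH regen, 60 min RT; stop/detect 20 min; luminescence. Normalized to furafylline 57 uM = full inhibition.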

[3] = NFAT Signaling Pathway (AID 444); details: Jurkat NFAT-bla M1, carbachol, beta-lactamase ratio, 5 h;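 note: carbachol stimulus at about its EC50 of 1 µM final; % is set by controls: 0 for no effect and ±100 for the full control effect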
Method in brief: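 Read-out: CCF4 FRET ratio (460 nm/530 nm) after 1 h RT dye loading, used for %activity and AC50 from titration series. Cells: Jurkat NFAT-β-lactamase/M1 line, treated with compound plus 1 uM carbachol for 5 h, 37 °C.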

[4] = at 38 µM (top of the series) unless noted

Sequence of Cytochrome P450 1A2 (Homo sapiens) (P05177 whole entry, looked up): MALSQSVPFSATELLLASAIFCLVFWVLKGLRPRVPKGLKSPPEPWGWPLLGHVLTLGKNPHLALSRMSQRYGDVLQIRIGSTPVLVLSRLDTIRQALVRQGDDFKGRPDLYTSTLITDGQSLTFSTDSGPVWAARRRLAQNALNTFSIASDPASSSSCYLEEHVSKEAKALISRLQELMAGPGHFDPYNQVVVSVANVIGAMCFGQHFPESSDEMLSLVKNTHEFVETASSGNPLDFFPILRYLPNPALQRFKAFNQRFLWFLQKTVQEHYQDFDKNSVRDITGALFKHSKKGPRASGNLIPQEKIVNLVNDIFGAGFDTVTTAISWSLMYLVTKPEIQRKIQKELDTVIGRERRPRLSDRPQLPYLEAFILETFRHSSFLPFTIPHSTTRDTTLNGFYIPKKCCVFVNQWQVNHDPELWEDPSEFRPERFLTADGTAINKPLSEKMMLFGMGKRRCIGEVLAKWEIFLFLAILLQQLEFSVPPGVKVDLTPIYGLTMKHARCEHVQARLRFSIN

## O=C(O)C1=CCNCC1
[1]; [4]
  activity change, negative = inhibition: -4.73% (inactive)
[2]
  Potency: inactive
[3]; [4]
  activity change, negative = inhibition: -0.658% (inactive)

## CC(C)NCC(O)COc1ccc(CC(N)=O)cc1 (stereo not drawn)
[1]; [4]
  activity change, negative = inhibition: 5.57% [at 17.2 µM] (inactive)

## NCCS(=O)O
[1]; [4]
  activity change, negative = inhibition: 7.28% (inactive)
[2]
  Potency: inactive
[3]; [4]
  activity change, negative = inhibition: 3.37% (inactive)

## Nc1nc2[nH]c(=O)cnc2c(=O)[nH]1
[1]; [4]
  activity change, negative = inhibition: 6.93% (inactive)
[2]
  Potency: inactive
[3]; [4]
  activity change, negative = inhibition: -5.45% (inactive)

## CC(C)NC[C@H](O)COc1ccc(CC(N)=O)cc1
[1]; at 17.2 µM (top of the series)
  activity change, negative = inhibition: -3.59% (inactive) and 11.3% (inactive)
[1]; at 38 µM (top of the series)
  activity change, negative = inhibition: 0.299% (inactive) and 0.963% (inactive) and -3.89% (inactive)
[3]; at 17.2 µM (top of the series)
  activity change, negative = inhibition: -9.34% (inactive) and -0.713% (inactive)
[3]; at 38 µM (top of the series)
  activity change, negative = inhibition: -2.26% (inactive) and 6.34% (inactive) and 5.93% (inactive)

## S=C(S)N1CCCC1
[1]; [4]
  activity change, negative = inhibition: 12.8% (inactive)
[2]
  Potency: 31.6 µM (active) and 12.6 µM (active)
[3]; [4]
  activity change, negative = inhibition: -9.46% (inactive)

## O=S(=O)(c1cccc2c(Cl)cccc12)N1CCCNCC1
[1]; [4]
  activity change, negative = inhibition: -0.881% (inactive)
[2]
  Potency: 15.8 µM (active)
[3]; [4]
  activity change, negative = inhibition: 3.5% (inactive)

## CCCCCCCCCCC/C=C\C(C)(C)/C=C\CCCC(=O)O
[1]; [4]
  activity change, negative = inhibition: -13.8% (inactive)
[2]
  Potency: 39.8 µM (active)

## COc1ccc(-c2ccc(N)[n+](CCCC(=O)O)n2)cc1
[1]; at 17.2 µM (top of the series)
  activity change, negative = inhibition: -6.26% (inactive)
[1]; at 38 µM (top of the series)
  activity change, negative = inhibition: -9.04% (inactive)
[2]
  Potency: inactive
[3]; at 17.2 µM (top of the series)
  activity change, negative = inhibition: 1.69% (inactive)
[3]; at 38 µM (top of the series)
  activity change, negative = inhibition: 4.41% (inactive)

## C=CCn1c(=O)c2c(nc(-c3ccc(S(=O)(=O)O)cc3)n2C)n(C)c1=O
[1]; [4]
  activity change, negative = inhibition: 7.93% (inactive)
[2]
  Potency: inactive
[3]; [4]
  activity change, negative = inhibition: -1.07% (inactive)

## Cc1nc2c(OCc3ccccc3)cccn2c1CC#N
[1]; [4]
  activity change, negative = inhibition: -13% (inactive)
[2]
  Potency: 2 µM (active) and 398 nM (active)
[3]; [4]
  activity change, negative = inhibition: 4.14% (inactive)

## CC(C)Cn1c(=O)n(C)c(=O)c2[nH]cnc21
[1]; [4]
  activity change, negative = inhibition: 0.858% (inactive)
[2]
  Potency: 20 µM (active)
[3]; [4]
  activity change, negative = inhibition: -7.31% (inactive)

## NS(=O)(=O)c1cccc2c1c([N+](=O)[O-])cc1nc(O)c(O)nc12
[1]; [4]
  activity change, negative = inhibition: 7.91% (inactive)
[2]
  Potency: 25.1 µM (active) and inactive
[3]; [4]
  activity change, negative = inhibition: 5.62% (inactive)

## CCCn1c(=O)c2c(ncn2C)n(CCC)c1=O
[1]; [4]
  activity change, negative = inhibition: 2.31% (inactive)
[2]
  Potency: 7.94 µM (active)
[3]; [4]
  activity change, negative = inhibition: 0.366% (inactive)

## O=[N+]([O-])c1cccc2c(Br)[nH]nc12
[1]; [4]
  activity change, negative = inhibition: 1.06% (inactive)
[2]
  Potency: 794 nM (active) and 126 nM (active)
[3]; [4]
  activity change, negative = inhibition: -9.63% (inactive)

## CC(=O)NCCc1c[nH]c2ccc(O)cc12
[1]; [4]
  activity change, negative = inhibition: -2.23% (inactive)
[2]
  Potency: 15.8 µM (active)
[3]; [4]
  activity change, negative = inhibition: 7.32% (inactive)
